Test results reported in PubChem BioAssay (NCI).
This is part of a sample that, as a whole, favours compounds with a hit. Of some 83,000 tested, about 20% had one in any assay.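 Testing used 96-well plates and a 48-hour single-concentration exposure. Example: -40 means 40% of the starting cells died.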 Active and inactive are the calls of the source. Rule for the calls: active = growth percent below 10; inactive = the rest.

Legend:
Experiment in all cases: NCI-60 one-dose screen, 48 h (100 = growth as untreated, 0 = no growth, -100 = all killed)
HCT-15 colon = conditions: 10 µM unless noted
HT29 colon = conditions: 10 µM unless noted
SNB-75 CNS = conditions: 10 µM unless noted
SNB-19 CNS = conditions: 10 µM unless noted
U251 CNS = conditions: 10 µM unless noted
PC-3 prostate = conditions: 10 µM unless noted
SK-MEL-5 melanoma = conditions: 10 µM unless noted
UACC-62 melanoma = conditions: 10 µM unless noted
LOX IMVI melanoma = conditions: 10 µM unless noted
EKVX NSCLC = conditions: 10 µM unless noted
SN12C renal = conditions: 10 µM unless noted
UO-31 renal = conditions: 10 µM unless noted
TK-10 renal = conditions: 10 µM unless noted
ACHN renal = conditions: 10 µM unless noted
CAKI-1 renal = conditions: 10 µM unless noted
CCRF-CEM leukemia = conditions: 10 µM unless noted
MOLT-4 leukemia = conditions: 10 µM unless noted
SK-MEL-28 melanoma = conditions: 10 µM unless noted
A498 renal = conditions: 10 µM unless noted
SK-MEL-2 melanoma = conditions: 10 µM

Measured: growth

CCn1cc(-c2ccnc3[nH]c(-c4cccc(CN(C)C)c4)cc23)c(-c2ccc(NC(=O)N(C)C)cc2)n1
inactive: HCT-15 colon 24.6% | SNB-19 CNS 55% | U251 CNS 38.2% | PC-3 prostate 30.6% | SK-MEL-5 melanoma 37.5% | UACC-62 melanoma 39.9% | EKVX NSCLC 55.4% | SN12C renal 24.1% | TK-10 renal 44.3% | ACHN renal 15.4%
active: HT29 colon -7.89% | SNB-75 CNS -52.6% | LOX IMVI melanoma -76.9% | UO-31 renal -10.7% | CAKI-1 renal 6.96% | CCRF-CEM leukemia 4.15% | MOLT-4 leukemia 7.17%

COc1cc(NCCN(CC(C)C)CC(C)C)c2ncc(C)cc2c1
inactive: HCT-15 colon 34.2% | HT29 colon 86.1% | SNB-75 CNS 95.3% | SNB-19 CNS 85.3% | U251 CNS 67.9% | PC-3 prostate 47.8% | SK-MEL-5 melanoma 23.6% | UACC-62 melanoma 53% | SK-MEL-28 melanoma 79.7% | EKVX NSCLC 74.9% | SN12C renal 74.7% | UO-31 renal 64% | TK-10 renal 139% | ACHN renal 77.7% | A498 renal 113% | CCRF-CEM leukemia 86.4% | MOLT-4 leukemia 54.9%

CCN(CCN(C)C)C(=O)CNCc1cc(C(N)=O)ccn1
inactive: HCT-15 colon 102% | HT29 colon 80% | SNB-75 CNS 98.6% | SNB-19 CNS 104% | U251 CNS 87.5% | PC-3 prostate 79.5% | SK-MEL-5 melanoma 95.4% | UACC-62 melanoma 105% | LOX IMVI melanoma 99.5% | EKVX NSCLC 104% | SN12C renal 98.8% | UO-31 renal 93.2% | TK-10 renal 96.4% | ACHN renal 108% | CAKI-1 renal 105% | CCRF-CEM leukemia 93.6% | MOLT-4 leukemia 99.8%

CNC(=O)c1ccccc1Nc1nc(Nc2ccc3c(c2OC)CCC[C@H](N2CCN(CCO)CC2)C3)ncc1Cl
inactive: SNB-19 CNS 18.8% | PC-3 prostate 22.9% | EKVX NSCLC 11.8% | TK-10 renal 26.2%
active: HCT-15 colon 0.498% | HT29 colon -44.3% | SNB-75 CNS -5.43% | U251 CNS -19.4% | SK-MEL-5 melanoma -92.4% | UACC-62 melanoma -45% | SK-MEL-28 melanoma -77.1% | SN12C renal 7.63% | UO-31 renal 6.91% | ACHN renal 5.75% | CAKI-1 renal -26.6% | A498 renal -64.3% | CCRF-CEM leukemia 7.29% | MOLT-4 leukemia -23.5%

C[C@]12O[C@H](C[C@]1(O)CO)n1c3ccccc3c3c4c(c5c6ccccc6n2c5c31)CNC4=O
active: HCT-15 colon -12.4% | HT29 colon -22.5% | SNB-75 CNS -99.4% | SNB-19 CNS -20.6% | U251 CNS -75.1% | PC-3 prostate -31% | SK-MEL-5 melanoma -87% | UACC-62 melanoma -49.9% | LOX IMVI melanoma -70.5% | EKVX NSCLC -8.26% | SN12C renal -42% | UO-31 renal -63.1% | TK-10 renal -81.5% | ACHN renal -8.21% | CCRF-CEM leukemia 0.654% | MOLT-4 leukemia -18%

O=C(NO)c1ccc(Cn2c(=O)n(CCc3ccccc3)c(=O)c3ccccc32)cc1
inactive: HCT-15 colon 28.6% | HT29 colon 42.3% | SNB-75 CNS 54.3% | SNB-19 CNS 45.2% | U251 CNS 23.8% | PC-3 prostate 20.3% | SK-MEL-5 melanoma 34.8% | LOX IMVI melanoma 12.9% | EKVX NSCLC 38.8% | SN12C renal 38.5% | UO-31 renal 17.3% | TK-10 renal 43.4% | ACHN renal 25.8%
active: UACC-62 melanoma 3.79% | CCRF-CEM leukemia 4.6% | MOLT-4 leukemia 3.88%

CC(CCCC(=O)O)c1ccoc1 (configuration not stated)
inactive: HCT-15 colon 102% | HT29 colon 95.5% | SNB-75 CNS 92.6% | SNB-19 CNS 111% | U251 CNS 109% | PC-3 prostate 98.4% | SK-MEL-5 melanoma 106% | UACC-62 melanoma 107% | LOX IMVI melanoma 97.8% | EKVX NSCLC 96% | SN12C renal 105% | UO-31 renal 86.2% | TK-10 renal 98.3% | ACHN renal 111% | A498 renal 110% | CCRF-CEM leukemia 109% | MOLT-4 leukemia 109%

NC(=O)N1N=C(c2ccc(Cl)cc2)CC1c1cn(-c2ccccc2)nc1-c1ccc(Cl)cc1 (configuration not stated)
inactive: HCT-15 colon 72% | HT29 colon 51.1% | SNB-19 CNS 44% | U251 CNS 46% | PC-3 prostate 52.8% | SK-MEL-5 melanoma 79% | UACC-62 melanoma 61.7% | SK-MEL-28 melanoma 78.4% | EKVX NSCLC 58.1% | SN12C renal 61.9% | UO-31 renal 21.5% | TK-10 renal 43.2% | CAKI-1 renal 67.7% | A498 renal 71.1% | CCRF-CEM leukemia 85.2% | MOLT-4 leukemia 62.9%
active: SNB-75 CNS -10.5%

Cc1ccccc1Nc1nc2nonc2nc1Nc1cccc(C)c1C
inactive: HCT-15 colon 44.8% | HT29 colon 46.9% | SNB-75 CNS 75.8% | SNB-19 CNS 52.7% | U251 CNS 29.9% | PC-3 prostate 42.2% | UACC-62 melanoma 22.8% | SK-MEL-28 melanoma 79.7% | SK-MEL-2 melanoma 24.9% | EKVX NSCLC 27.2% | SN12C renal 44.3% | UO-31 renal 51.4% | TK-10 renal 56.4% | ACHN renal 52.6% | CAKI-1 renal 48.9% | CCRF-CEM leukemia 50.6% | MOLT-4 leukemia 53.5%
active: SK-MEL-5 melanoma 5.63%

NC1=Nc2ccccc2N(O)N1
inactive: HCT-15 colon 105% | HT29 colon 90.6% | SNB-75 CNS 78.5% | SNB-19 CNS 108% | U251 CNS 98.6% | PC-3 prostate 95.1% | SK-MEL-5 melanoma 105% | UACC-62 melanoma 102% | LOX IMVI melanoma 96.8% | EKVX NSCLC 95.4% | SN12C renal 99.1% | UO-31 renal 88.4% | TK-10 renal 94.7% | ACHN renal 100% | CAKI-1 renal 91.8% | CCRF-CEM leukemia 105% | MOLT-4 leukemia 99.4%

Nc1c(C(=O)c2ccccc2)sc2nc(-c3cccs3)cc(-c3cccs3)c12
inactive: HCT-15 colon 31.2% | HT29 colon 11.2% | SNB-75 CNS 22.2% | SNB-19 CNS 42.9% | U251 CNS 25.6% | PC-3 prostate 33% | SK-MEL-5 melanoma 43.7% | UACC-62 melanoma 28.7% | SK-MEL-2 melanoma 40.9% | EKVX NSCLC 62.2% | SN12C renal 59.5% | UO-31 renal 60.5% | TK-10 renal 81.6% | ACHN renal 55.7% | CAKI-1 renal 50.5% | CCRF-CEM leukemia 40.1% | MOLT-4 leukemia 44.8%

CC(=O)CC1CCCC1c1ccc2ccccc2c1 (configuration not stated)
inactive: HCT-15 colon 103% | HT29 colon 95.8% | SNB-75 CNS 93.8% | SNB-19 CNS 104% | U251 CNS 94.4% | PC-3 prostate 91.9% | SK-MEL-5 melanoma 101% | UACC-62 melanoma 99.6% | SK-MEL-28 melanoma 103% | EKVX NSCLC 102% | SN12C renal 105% | UO-31 renal 84.7% | TK-10 renal 91.5% | ACHN renal 101% | CAKI-1 renal 98.6% | A498 renal 97.6% | CCRF-CEM leukemia 97.6% | MOLT-4 leukemia 99.2%

c1ccc2c(c1)CCN(NCCN1CCCC1)C2
inactive: HCT-15 colon 105% | HT29 colon 101% | SNB-75 CNS 70.9% | SNB-19 CNS 107% | U251 CNS 94.3% | PC-3 prostate 64.6% | SK-MEL-5 melanoma 104% | UACC-62 melanoma 98.6% | LOX IMVI melanoma 90.1% | EKVX NSCLC 86.4% | SN12C renal 94.8% | UO-31 renal 75% | TK-10 renal 96.6% | ACHN renal 89% | A498 renal 87.7% | CCRF-CEM leukemia 79.3% | MOLT-4 leukemia 99.4%

Nc1cc(C(F)(F)F)c(-c2cc(N3CCOCC3)nc(N3CCOCC3)n2)cn1
active: HCT-15 colon -10% | HT29 colon -29.2% | SNB-75 CNS -69% | SNB-19 CNS 0.838% | U251 CNS -2.08% | PC-3 prostate -10.4% | SK-MEL-5 melanoma -75.5% | UACC-62 melanoma -72.7% | SK-MEL-28 melanoma -47.5% | EKVX NSCLC -13.4% | SN12C renal -3.99% | UO-31 renal -34.4% | TK-10 renal -35.4% | CAKI-1 renal -25.1% | A498 renal -80.4% | CCRF-CEM leukemia 4.63% | MOLT-4 leukemia -11.9%

CO[C@@H](C(=O)N1Cc2[nH]nc(NC(=O)c3ccc(N4CCN(C)CC4)cc3)c2C1)c1ccccc1
inactive: HCT-15 colon 74.2% | SNB-19 CNS 28.3% | U251 CNS 16% | PC-3 prostate 26.5% | UACC-62 melanoma 30.6% | EKVX NSCLC 59.3% | SN12C renal 26.8% | UO-31 renal 50.7% | ACHN renal 41.9% | CAKI-1 renal 17.3% | CCRF-CEM leukemia 51.5% | MOLT-4 leukemia 31%
active: HT29 colon -34.7% | SNB-75 CNS -85.5% | SK-MEL-5 melanoma -20.5% | LOX IMVI melanoma -89% | TK-10 renal 9.33%

C=CC(=O)Nc1cc2c(Nc3ccc(F)c(Cl)c3)ncnc2cc1OCCCN1CCOCC1
active: HCT-15 colon -32% | HT29 colon -74.9% | SNB-75 CNS -15.9% | UACC-62 melanoma -49.7% | SK-MEL-28 melanoma -19% | SN12C renal 0.752% | UO-31 renal -12.8% | TK-10 renal -6.01% | ACHN renal 2.82% | CAKI-1 renal -5.99% | A498 renal -29.3% | CCRF-CEM leukemia 4.44% | MOLT-4 leukemia -6.89%
inactive: SNB-19 CNS 17.4% | U251 CNS 21.2% | PC-3 prostate 17.5% | SK-MEL-5 melanoma 48.7% | EKVX NSCLC 15.8%

COc1c(OCCCN2CCOCC2)ccc2c3n(c(=NC(=O)c4cnc(N)nc4)nc12)CCN3
inactive: HCT-15 colon 14.9% | SNB-19 CNS 10.8% | U251 CNS 10.1% | PC-3 prostate 12% | EKVX NSCLC 13.2% | SN12C renal 16.3% | CCRF-CEM leukemia 17.7%
active: HT29 colon 3.56% | SNB-75 CNS -19.2% | SK-MEL-5 melanoma -48.7% | UACC-62 melanoma -48.9% | SK-MEL-28 melanoma -7.18% | UO-31 renal -13.8% | TK-10 renal -21% | ACHN renal 8.09% | CAKI-1 renal 0.422% | A498 renal -60.7% | MOLT-4 leukemia 6.38%
